compound: ClCC(=O)N1CCCC1=O; test: log2 ratio of Biotin-Ahx-Ub-VS probe labelling (fragment/DMSO); higher = less target engagement (more negative = stronger competition), active = hit call of the paper (q ≤ 0.05, log2 ratio ≤ -1); details: compound concentration: 200 uM; treatment time: 3 h
Method: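 Competitive ABPP in HEK293T cell lysate. Lysates were treated with each chloroacetamide fragment at 200 µM for 3 h, then with Biotin-Ahx-Ub-VS (0.5 µM, 1 h), NeutrAvidin-enriched and analysed by diaPASEF LC-MS/MS. Protein LFQ was median-normalised; average log2 ratio is fragment/DMSO from an unpaired t-test (n=3 treated, n=44 DMSO). Hits: q ≤ 0.05, log2 ratio ≤ -1, unique peptides ≥ 2.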

Chain of UniProt Q93008 (Q93008 whole entry): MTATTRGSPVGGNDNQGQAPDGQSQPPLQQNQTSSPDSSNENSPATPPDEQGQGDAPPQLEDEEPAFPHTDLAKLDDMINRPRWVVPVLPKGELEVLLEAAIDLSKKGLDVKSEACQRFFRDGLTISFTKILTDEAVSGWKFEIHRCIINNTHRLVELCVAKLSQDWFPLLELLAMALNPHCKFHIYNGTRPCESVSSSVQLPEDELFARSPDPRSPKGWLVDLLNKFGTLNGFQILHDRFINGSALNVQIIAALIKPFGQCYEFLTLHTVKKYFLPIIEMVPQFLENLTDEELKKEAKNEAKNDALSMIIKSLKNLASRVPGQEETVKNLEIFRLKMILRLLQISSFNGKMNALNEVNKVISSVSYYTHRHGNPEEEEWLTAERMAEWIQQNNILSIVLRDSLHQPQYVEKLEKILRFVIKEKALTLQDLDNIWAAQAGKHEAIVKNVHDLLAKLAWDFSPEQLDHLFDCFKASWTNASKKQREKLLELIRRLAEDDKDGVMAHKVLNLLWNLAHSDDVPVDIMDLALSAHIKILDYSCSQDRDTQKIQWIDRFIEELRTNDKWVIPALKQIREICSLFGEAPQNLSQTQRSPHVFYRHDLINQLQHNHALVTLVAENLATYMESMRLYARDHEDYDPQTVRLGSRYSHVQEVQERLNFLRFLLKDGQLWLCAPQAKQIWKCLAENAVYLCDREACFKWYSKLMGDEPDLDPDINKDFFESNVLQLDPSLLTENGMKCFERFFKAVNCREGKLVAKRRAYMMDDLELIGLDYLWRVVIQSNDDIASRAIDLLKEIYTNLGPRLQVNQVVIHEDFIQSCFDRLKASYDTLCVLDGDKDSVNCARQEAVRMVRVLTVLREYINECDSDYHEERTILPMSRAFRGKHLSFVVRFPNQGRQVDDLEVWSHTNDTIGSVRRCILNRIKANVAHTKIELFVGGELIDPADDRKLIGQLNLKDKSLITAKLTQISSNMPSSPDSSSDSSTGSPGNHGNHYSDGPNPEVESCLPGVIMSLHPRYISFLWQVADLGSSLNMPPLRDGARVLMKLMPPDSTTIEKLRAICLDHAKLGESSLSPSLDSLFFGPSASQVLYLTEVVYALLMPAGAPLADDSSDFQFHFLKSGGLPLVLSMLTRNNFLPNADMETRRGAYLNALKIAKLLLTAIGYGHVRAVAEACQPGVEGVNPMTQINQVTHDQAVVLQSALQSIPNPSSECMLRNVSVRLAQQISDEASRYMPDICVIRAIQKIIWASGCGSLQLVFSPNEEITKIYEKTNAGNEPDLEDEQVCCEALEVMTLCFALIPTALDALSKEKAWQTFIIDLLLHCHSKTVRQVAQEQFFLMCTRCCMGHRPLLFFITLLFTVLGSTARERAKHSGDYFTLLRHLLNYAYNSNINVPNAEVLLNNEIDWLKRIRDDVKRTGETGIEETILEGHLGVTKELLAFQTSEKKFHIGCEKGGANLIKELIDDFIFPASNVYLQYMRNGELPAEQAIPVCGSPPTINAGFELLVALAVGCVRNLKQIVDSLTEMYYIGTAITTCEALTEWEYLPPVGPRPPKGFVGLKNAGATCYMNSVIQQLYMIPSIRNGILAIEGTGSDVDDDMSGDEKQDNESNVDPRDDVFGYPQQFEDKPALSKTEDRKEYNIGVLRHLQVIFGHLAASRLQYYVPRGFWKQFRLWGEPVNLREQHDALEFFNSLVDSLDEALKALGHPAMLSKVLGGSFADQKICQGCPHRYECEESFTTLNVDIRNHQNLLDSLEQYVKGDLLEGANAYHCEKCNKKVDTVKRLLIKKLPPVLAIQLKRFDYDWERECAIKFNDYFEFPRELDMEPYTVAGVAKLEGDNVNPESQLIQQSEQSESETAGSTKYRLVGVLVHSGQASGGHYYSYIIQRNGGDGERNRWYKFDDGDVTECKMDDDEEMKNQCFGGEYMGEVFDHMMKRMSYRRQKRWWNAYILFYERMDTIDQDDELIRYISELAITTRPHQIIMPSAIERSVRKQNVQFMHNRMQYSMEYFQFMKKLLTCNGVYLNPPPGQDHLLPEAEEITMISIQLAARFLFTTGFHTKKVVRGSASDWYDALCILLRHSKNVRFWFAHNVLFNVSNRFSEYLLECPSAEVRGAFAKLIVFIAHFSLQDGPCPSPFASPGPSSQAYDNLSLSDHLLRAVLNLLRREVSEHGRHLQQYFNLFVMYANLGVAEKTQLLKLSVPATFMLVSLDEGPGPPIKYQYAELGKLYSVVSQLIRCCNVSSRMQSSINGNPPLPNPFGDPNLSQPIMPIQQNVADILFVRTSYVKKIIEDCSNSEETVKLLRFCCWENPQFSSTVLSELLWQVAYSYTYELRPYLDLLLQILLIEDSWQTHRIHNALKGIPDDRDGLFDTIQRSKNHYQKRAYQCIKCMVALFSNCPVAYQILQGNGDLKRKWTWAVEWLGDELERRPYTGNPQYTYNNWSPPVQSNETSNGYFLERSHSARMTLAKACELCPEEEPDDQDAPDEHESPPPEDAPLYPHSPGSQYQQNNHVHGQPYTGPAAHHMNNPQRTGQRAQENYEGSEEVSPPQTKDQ
Chain of UniProt P15374 (P15374 whole entry): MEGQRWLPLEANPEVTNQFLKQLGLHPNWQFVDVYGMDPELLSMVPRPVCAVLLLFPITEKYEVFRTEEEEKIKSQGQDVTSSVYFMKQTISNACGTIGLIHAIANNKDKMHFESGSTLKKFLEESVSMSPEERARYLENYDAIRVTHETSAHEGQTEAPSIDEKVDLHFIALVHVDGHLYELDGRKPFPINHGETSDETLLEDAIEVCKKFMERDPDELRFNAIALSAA
Chain of UniProt Q13107 (Q13107 whole entry): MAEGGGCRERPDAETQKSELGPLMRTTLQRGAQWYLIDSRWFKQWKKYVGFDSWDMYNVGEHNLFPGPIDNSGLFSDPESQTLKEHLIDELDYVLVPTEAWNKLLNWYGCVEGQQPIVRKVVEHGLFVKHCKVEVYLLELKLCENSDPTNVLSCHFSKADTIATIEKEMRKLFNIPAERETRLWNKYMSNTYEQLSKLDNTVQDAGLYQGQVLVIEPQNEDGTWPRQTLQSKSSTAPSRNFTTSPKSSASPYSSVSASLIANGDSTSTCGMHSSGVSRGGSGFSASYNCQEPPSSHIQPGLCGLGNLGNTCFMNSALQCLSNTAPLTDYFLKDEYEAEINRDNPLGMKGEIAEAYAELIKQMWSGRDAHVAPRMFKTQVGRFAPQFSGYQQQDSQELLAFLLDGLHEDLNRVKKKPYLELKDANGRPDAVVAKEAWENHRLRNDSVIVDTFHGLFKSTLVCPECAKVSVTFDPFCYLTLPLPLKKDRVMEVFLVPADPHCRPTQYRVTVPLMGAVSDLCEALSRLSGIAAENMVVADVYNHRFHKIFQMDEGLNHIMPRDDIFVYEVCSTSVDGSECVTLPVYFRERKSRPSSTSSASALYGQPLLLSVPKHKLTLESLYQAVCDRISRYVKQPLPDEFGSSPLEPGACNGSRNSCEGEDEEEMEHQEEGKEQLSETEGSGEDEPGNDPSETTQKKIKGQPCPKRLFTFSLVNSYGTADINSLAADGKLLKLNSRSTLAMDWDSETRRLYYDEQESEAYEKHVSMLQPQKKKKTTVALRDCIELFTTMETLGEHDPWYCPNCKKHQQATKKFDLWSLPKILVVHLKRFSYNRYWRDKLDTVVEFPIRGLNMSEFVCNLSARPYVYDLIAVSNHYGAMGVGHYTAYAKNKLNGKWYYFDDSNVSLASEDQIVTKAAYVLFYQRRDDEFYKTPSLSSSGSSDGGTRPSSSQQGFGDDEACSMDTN
Chain of UniProt Q96FW1 (Q96FW1 whole entry): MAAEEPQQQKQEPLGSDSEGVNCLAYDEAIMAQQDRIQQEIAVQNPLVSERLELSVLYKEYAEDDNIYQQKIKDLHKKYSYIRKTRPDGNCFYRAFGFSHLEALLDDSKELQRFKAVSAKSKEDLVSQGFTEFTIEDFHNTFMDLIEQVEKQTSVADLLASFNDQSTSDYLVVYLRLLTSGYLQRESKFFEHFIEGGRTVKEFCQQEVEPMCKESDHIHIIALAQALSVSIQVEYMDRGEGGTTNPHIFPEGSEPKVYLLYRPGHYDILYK
Chain of UniProt Q8TE49 (Q8TE49 whole entry): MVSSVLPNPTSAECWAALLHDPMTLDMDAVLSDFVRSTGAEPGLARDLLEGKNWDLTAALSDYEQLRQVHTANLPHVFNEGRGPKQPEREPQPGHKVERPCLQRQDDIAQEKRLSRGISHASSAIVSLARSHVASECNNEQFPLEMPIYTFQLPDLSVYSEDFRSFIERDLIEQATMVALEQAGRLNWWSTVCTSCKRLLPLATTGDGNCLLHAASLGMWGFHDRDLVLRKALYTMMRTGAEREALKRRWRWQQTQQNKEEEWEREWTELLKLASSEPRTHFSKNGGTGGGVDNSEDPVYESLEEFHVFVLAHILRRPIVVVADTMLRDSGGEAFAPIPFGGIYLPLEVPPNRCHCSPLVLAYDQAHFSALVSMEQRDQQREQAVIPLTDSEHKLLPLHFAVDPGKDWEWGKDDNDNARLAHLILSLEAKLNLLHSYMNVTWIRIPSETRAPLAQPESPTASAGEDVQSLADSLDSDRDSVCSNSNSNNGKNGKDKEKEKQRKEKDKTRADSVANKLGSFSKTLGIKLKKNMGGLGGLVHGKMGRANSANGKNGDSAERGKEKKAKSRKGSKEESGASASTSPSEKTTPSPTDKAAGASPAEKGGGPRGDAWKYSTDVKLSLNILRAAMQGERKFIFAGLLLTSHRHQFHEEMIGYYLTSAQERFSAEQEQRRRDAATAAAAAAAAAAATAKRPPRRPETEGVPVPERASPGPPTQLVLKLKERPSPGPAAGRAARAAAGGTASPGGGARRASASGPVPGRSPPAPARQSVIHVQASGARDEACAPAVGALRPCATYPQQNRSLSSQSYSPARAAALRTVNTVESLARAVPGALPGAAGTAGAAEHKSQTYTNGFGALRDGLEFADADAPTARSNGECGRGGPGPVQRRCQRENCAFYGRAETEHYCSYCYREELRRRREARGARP

Target	log2 ratio of Biotin-Ahx-Ub-VS probe labelling
USP39 (UniProt Q53GS9)	0.0278 (inactive)
USP4 (UniProt Q13107)	-0.146 (inactive)
OTUB1 (UniProt Q96FW1)	-0.0612 (inactive)
UCHL3 (UniProt P15374)	0.027 (inactive)
VCPIP1 (UniProt Q96JH7)	-0.53 (inactive)
UniProt Q8TE49	-0.249 (inactive)
USP8 (UniProt P40818)	-0.417 (inactive)
USP9X (UniProt Q93008)	-0.16 (inactive)

From the supplement of paper PMC11732987, “Enantioselective OTUD7B fragment discovery through chemoproteomics screening and high-throughput optimisation” (Communications Chemistry, 2025)
